# Laboratory results as given in PubChem BioAssay AID1259374 (The Scripps Research Institute Molecular Screening Center, 2018).
# Among all 650,000 compounds or so, about 5,900 (0.91%) were called active. Cut-off read from the data, not from the text of the source: active = inhibition above about 50%; inactive = the rest. The entries come from a sample that favours actives as a whole.
# Biological target: Microphthalmia-associated transcription factor (Homo sapiens) (UniProt O75030)
# Test: MITF inhibitors, primary screen, biochemical, AlphaScreen, human (AID 1259374);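 note: 0% = vehicle wells with protein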
# Conditions: AlphaScreen MITF homodimerization, bead proximity signal; at 2.6 µM; hits give high values
# Microphthalmia-associated transcription factor (Homo sapiens), sequence (O75030 whole entry, looked up): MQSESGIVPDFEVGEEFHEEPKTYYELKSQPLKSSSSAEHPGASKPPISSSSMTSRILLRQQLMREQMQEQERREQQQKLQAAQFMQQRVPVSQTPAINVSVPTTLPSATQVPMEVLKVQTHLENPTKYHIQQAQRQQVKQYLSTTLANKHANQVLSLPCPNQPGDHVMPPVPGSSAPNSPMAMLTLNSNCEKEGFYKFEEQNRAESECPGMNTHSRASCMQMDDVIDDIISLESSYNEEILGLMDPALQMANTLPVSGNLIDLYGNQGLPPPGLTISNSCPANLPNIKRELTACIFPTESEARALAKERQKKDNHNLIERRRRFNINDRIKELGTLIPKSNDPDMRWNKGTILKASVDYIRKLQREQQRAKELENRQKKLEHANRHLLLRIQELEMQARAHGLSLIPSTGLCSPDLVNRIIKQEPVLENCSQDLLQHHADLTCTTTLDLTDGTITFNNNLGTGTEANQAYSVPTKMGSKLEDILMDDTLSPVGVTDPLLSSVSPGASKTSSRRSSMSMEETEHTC
row,SMILES,inhibition
1,Cc1ccc2nc3sc(C(=O)N4CC(=O)Nc5ccccc54)c(N)c3cc2c1,-4.39% (inactive)
2,COc1ccc(Br)cc1CN1CCN(C(C)=O)CC1,2.27% (inactive)
3,CCCC(C)C(=O)Nc1nc2c(s1)C(=O)CC(C)(C)C2 (stereo not given),6.86% (inactive)
4,Cc1ccc2oc(-c3ccc(C)c(NC(=O)c4ccc(Cl)c([N+](=O)[O-])c4)c3)nc2c1,14.9% (inactive)
5,N#CC1=C(N)N(c2sc3c(c2C#N)CCCC3)C2=C(C(=O)CCC2)C1c1ccc(Br)s1 (stereo not given),13.4% (inactive)
6,CCOC(=O)c1c(NC(=O)c2ccccc2Br)sc2c1CC(C)(C)NC2(C)C,3.37% (inactive)
7,COc1ccc(CN2CCN(Cc3cc(OC)c(OC)c(OC)c3)CC2)cc1,70.5% (active)
8,c1cc2c(cc1Cn1nnnc1CN1CCN(C3CCCC3)CC1)OCO2,7.92% (inactive)
9,CCOC(=O)c1ccc(Nc2ncnc3c2cnn3-c2ccccc2)cc1,15.3% (inactive)
10,CN(C)CCCN(CCCN(C)C)Cc1ccc([N+](=O)[O-])cc1,37.3% (inactive)
11,COC(=O)CCS(=O)(=O)c1ccc(C(=O)O)cc1N,-6.29% (inactive)
12,C/C(=N\NC(=O)CCCc1cc2ccccc2[nH]1)c1ccncc1,12.8% (inactive)
13,Cc1cnc(NCc2ccc3c(c2)OCO3)nc1Nc1ccccc1,69.7% (active)
14,O=C(C1CCN(Cc2nc3ccccc3[nH]2)CC1)N1CCN(c2ccccn2)CC1,51.4% (active)
15,CCOC(=O)c1c(NC(=O)c2ccc(OC)cc2OC)sc(C(C)=O)c1C,7.53% (inactive)
16,Cc1nc(NC2CC2)cc(-c2ccc(F)cc2)n1,52.6% (active)
17,CS(=O)(=O)N1CCN(Cc2cccc(Cl)c2)CC1,70.2% (active)
18,CCCCNc1ncnc2c1[nH]c1ccc(F)cc12,18% (inactive)
19,OC1(Cc2ccccc2)CCN(Cc2ccncc2)CC1,1.54% (inactive)
20,O=C1NC(=S)N(Cc2ccco2)C(=O)/C1=C\c1ccc(N2CCOCC2)cc1,75.1% (active)
21,CC1CCC2C(=O)N(C(CC(=O)O)c3ccco3)C(=O)C2C1 (stereo not given),32.9% (inactive)
22,Cc1ccc(NC(=O)c2ccc(NC(N)=O)cc2)cc1,-11% (inactive)

row,SMILES,inhibition
1,CCOC(=O)C(NC(=O)c1ccc(N2CC3CC(C2)c2cccc(=O)n2C3)c(NC(=O)c2cc(OC)cc(OC)c2)c1)C(=O)OCC (stereo not given),-6.03% (inactive)
2,O=C(Nc1nc(-c2ccc(Br)cc2)cs1)N1CCOCC1,6.09% (inactive)
3,COc1cccc(OC)c1C(=O)OCC(=O)/C(C#N)=C(\C)N,-4.31% (inactive)
4,C/C(=N/NC(=O)Cc1cccs1)c1ccc(Br)cc1,7.44% (inactive)
5,Cn1c(C(=O)O)c(CC(=O)NCc2ccc(F)cc2)c2ccccc21,63.1% (active)
6,c1ccc(CSc2nc(C3CC3)nc3ccccc23)nc1,-3.42% (inactive)
7,Cc1ccc(C2CC(c3ccc(Br)cc3)=NN2C(=O)CSc2nnc(CNC(=O)COc3ccccc3)n2C)cc1 (stereo not given),-9.25% (inactive)
8,Cc1ccc(OCCCCNC(C)(C)C)cc1C,1.35% (inactive)
9,CCCCNC(=S)N/N=C/c1ccccc1OCC(=O)O,-2.56% (inactive)
10,CCN(CCCNC(=O)Cn1c(=O)[nH]c2ccccc2c1=O)c1cccc(C)c1,-6.52% (inactive)
11,CN1CCN(CC(O)COc2ccc3ccccc3c2)CC1 (stereo not given),18.6% (inactive)
12,Cc1cc(OCC(O)CN2CCCC2)ccc1Cl (stereo not given),8.73% (inactive)
13,O=C(Nc1ccc(C(=O)O)c(C(=O)O)c1)c1cccc(N2C(=O)c3ccc([N+](=O)[O-])cc3C2=O)c1 (tested in a mixture with another compound),11.7% (inactive)
14,CCC(C)c1ccccc1NC(=O)C(C)Cl (stereo not given),-5.29% (inactive)
15,OC[C@@H]1CCCN1Cc1nc(-c2ccccn2)no1,7.1% (inactive)
16,Fc1cccc(CN2CCN(C3CCC(c4ccccc4)CC3)CC2)c1 (stereo not given),54.9% (active)
17,CCOC(=O)C1CCN(C(=O)c2ccc(N3CC4CC(C3)c3cccc(=O)n3C4)c(NC(=O)c3cccnc3)c2)CC1 (stereo not given),-0.93% (inactive)
18,Cc1ccc(C2/C(=C(/O)c3ccc(Cl)cc3)C(=O)C(=O)N2CCN(C)C)cc1 (stereo not given),-18.6% (inactive)
19,CCOC(=O)c1c(NC(=O)C(C)Sc2nnc(CNC(=O)c3ccc(C)c([N+](=O)[O-])c3)n2CCc2ccccc2)sc2c1CCC2 (stereo not given),-9.22% (inactive)
20,C=CCN1C(=O)/C(=C\c2cc(OC)c(O)c([N+](=O)[O-])c2)C(=O)NC1=S,57.5% (active)
21,CCOC(=O)/C(C#N)=C/c1ccccc1OC,-4.17% (inactive)
22,COc1cc(CN2CCC(O)CC2)ccc1OCc1ccccc1,-15% (inactive)

row,SMILES,inhibition
1,O=C(Nc1ccccc1)C(Cc1ccccc1)N1C(=O)c2ccccc2C1=O (stereo not given),3.18% (inactive)
2,Cc1ccc(C(C)C)c(OCC#CCN2CCNCC2)c1,77.2% (active)
3,O=C(CC1CCCCC1)NCc1ccc(F)cc1,-4.27% (inactive)
4,Cc1cc(C)c(NS(=O)(=O)c2ccc3c(c2)n(C)c(=O)c(=O)n3C)c(C)c1,4.25% (inactive)
5,COc1cccc(CN2CCN3C(=O)[C@H]4CCCN4C(=O)[C@H]3C2)c1,-17.2% (inactive)
6,COc1ccc(N2CCN(Cc3ccc(Br)s3)CC2)cc1,71.6% (active)
7,O=S(=O)(NC1CCCC1)c1ccc(-c2ccc(S(=O)(=O)NC3CCCC3)cc2)cc1,-2.79% (inactive)
8,CC(=O)c1cccc(-c2nc(C)cc(NCc3nc4ccccc4[nH]3)n2)c1,-6.7% (inactive)
9,CC1=C(C(=O)OCC(C)C)C(c2cccc(OCc3ccccc3)c2)C2=C(CCCC2=O)N1 (stereo not given),0.37% (inactive)
10,O=C(Nc1cccc(Br)c1)N1CCC(CN2CCCC2)CC1,5.45% (inactive)
11,O=C(COc1ccc(Cl)cc1)N/N=C/c1ccc([N+](=O)[O-])c(O)c1,-8.51% (inactive)
12,C=CCNCCOCCOc1cc(C)ccc1C(C)(C)C,65.6% (active)
13,COc1ccc(C(=O)CCNC(Cc2cnc[nH]2)C(=O)O)cc1 (stereo not given),34.2% (inactive)
14,c1cncc(CCNc2ccc3ncc(-c4cc5ccccc5o4)n3n2)c1,54.6% (active)
15,CCCN1CCC(N2CCN(c3cccc(Cl)c3)CC2)CC1,15% (inactive)
16,CCOc1cc(C2C3=C(CCCC3=O)N(CC)C3=C2C(=O)CCC3)cc(Cl)c1O,3.45% (inactive)
17,COc1cc(OC)c(OC)cc1CN1CCN(Cc2ccc3c(c2)OCO3)CC1,49.8% (inactive)
18,O=C(Cc1cccs1)N/N=C\c1ccc(Cl)c(Cl)c1,-9.59% (inactive)
19,O=C1NC(=O)N(c2ccccc2F)C(=O)/C1=C\c1ccco1,40% (inactive)
20,c1ccc(-c2ccccc2OCCNCCN2CCOCC2)cc1,58.3% (active)
21,Clc1ccc(CN2CCc3nnc(C4CCCO4)n3CC2)cc1 (stereo not given),9.36% (inactive)
